This note sets out measurements from PubChem BioAssay (NCI).

The test deals with MDA-MB-468 breast. As to the kind of experiment: NCI-60 one-dose screen, 48 h (100 = growth as untreated, 0 = no growth, -100 = all killed). The following applies: 10 µM unless noted.

The structures appear in SMILES notation. The panel holds about 83,000 compounds, 20% with a hit somewhere; the sample as a whole holds those more often.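 Negative percent growth values reflect cell death: -40 means 40% of the cells present at the start died, and -100 means all died.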 A number with no mark means an inactive call. The source made the active and inactive calls. The calls were made as follows: active = growth percent below 10; inactive = the rest.

Consider `COc1ccc2c(c1)C(=O)CC(c1ccccc1OC)O2` (configuration not stated), for which the growth was 92.2%.

As to `O=S1(=O)OC(c2cc(Cl)c(O)c(Br)c2)(c2cc(Cl)c(O)c(Br)c2)c2ccccc21`, the growth was 118%.

Take `CCCCCCCCCCCCCCCCC(Br)C(=O)O` (configuration not stated): the growth was 96%.

`C/C(=C\c1ccc([N+](=O)[O-])cc1)C(=O)O`: the growth was 116%.

With `CN(C)c1ccc(-c2cc(-c3c[nH]c4ccccc34)nc(N)c2C#N)cc1`, the growth was 39.7%.

For the compound `CCN=C1C=CC(=C(c2ccc(N(CC)CC)cc2)c2ccc(N(CC)CC)cc2)c2ccccc21`, the growth is -74.1% (active).

Turning to `O=C1/C(=C/c2ccc(O)cc2)CSc2ccc(Cl)cc21`, the growth was 30.2%.
